Data published in paper PMC4336329 (PLoS ONE, 2015).
Out of some 310,000 compounds screened, about 14,000 (4.5%) showed an effect of 50% or more. The effect is printed as a negative number. The sample as a whole holds a higher share of strong results than the screen did.

Biological target: human ether-à-go-go-related gene (hERG) potassium channel (human, UniProt Q12809)
Assay: primary screen, population patch clamp on CHO cells stably expressing hERG; higher = less effect of the substance
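Further: peak tail current of the secondary pulse compared with the same well before compound.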

Chain of human ether-à-go-go-related gene (hERG) potassium channel (Q12809 whole entry, looked up): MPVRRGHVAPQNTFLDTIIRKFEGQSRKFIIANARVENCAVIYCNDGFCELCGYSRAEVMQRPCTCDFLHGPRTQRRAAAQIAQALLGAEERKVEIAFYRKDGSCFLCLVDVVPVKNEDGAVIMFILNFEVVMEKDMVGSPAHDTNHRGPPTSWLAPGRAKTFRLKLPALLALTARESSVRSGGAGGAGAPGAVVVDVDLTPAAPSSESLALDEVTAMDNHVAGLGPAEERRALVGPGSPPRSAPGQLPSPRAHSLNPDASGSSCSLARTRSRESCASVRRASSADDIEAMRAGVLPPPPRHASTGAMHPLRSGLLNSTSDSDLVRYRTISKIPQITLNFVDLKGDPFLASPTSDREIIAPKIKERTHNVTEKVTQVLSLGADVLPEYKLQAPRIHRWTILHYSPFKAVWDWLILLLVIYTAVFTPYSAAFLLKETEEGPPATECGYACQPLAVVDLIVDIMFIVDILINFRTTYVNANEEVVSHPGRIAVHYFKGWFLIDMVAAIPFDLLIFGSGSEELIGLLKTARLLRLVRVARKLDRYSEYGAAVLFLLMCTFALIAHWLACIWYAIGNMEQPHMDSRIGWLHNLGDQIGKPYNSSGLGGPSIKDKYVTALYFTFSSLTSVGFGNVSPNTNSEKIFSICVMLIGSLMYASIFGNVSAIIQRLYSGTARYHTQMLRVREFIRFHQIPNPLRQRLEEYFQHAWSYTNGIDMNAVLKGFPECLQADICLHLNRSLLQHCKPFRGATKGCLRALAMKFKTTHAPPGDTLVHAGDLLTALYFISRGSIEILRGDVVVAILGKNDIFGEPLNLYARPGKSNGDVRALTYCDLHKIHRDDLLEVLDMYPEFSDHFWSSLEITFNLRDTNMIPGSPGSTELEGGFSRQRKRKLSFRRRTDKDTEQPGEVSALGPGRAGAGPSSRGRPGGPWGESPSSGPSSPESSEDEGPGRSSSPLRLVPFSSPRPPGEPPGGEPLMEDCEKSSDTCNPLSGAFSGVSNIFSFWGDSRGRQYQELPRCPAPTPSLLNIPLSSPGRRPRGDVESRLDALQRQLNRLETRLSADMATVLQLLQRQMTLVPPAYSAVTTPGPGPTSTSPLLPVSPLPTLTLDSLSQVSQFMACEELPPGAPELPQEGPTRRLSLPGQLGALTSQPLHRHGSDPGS

SMILES | hERG current change (%, negative = inhibition) at 10uM [%]
CCN(CC(=O)Nc1ccc2c(c1)OCO2)CC(=O)Nc1ccccc1C(F)(F)F | -14.4
CCc1ccc(NC(=O)CSc2nc(=O)n(CCCN3CCOCC3)c3c2CCCC3)cc1 | -54.7
CCCCNC(=O)C1CCN(Cc2ccccn2)CC1 | 12
CCN1C(N(C)CCc2cccs2)=N[C@@H](c2ccccc2)C(C(=O)OC)=C1C | -53.8
CCOc1ccc(C(=O)N[C@H](C(=O)Nc2ccccc2OC)C(C)C)cc1 | -28.7
CN1CCN(c2nc(Nc3ccc(O)cc3)nc3ccccc23)CC1.Cl | -34.9
CS(=O)(=O)NCCCNc1ccc(C(F)(F)F)cc1[N+](=O)[O-] | -35.1
CN1CCN(c2ccc(S(=O)(=O)N3CCCCC3)cc2NC(=O)Cc2ccc(Cl)cc2)CC1 | -72
Cc1ccc(OC(=O)c2ccc(S(=O)(=O)N(C)C)cc2)c(-n2nc3ccccc3n2)c1 | 3.83
O=C(CSc1ncnc2c1cnn2-c1ccc(Cl)cc1)NCc1ccc2c(c1)OCO2 | 13.7
O=C(NCCCn1ccnc1)/C(=C\c1ccc(Br)cc1)NC(=O)c1ccccc1F | -74.3
Cc1cc(C)n2nc(C(=O)OCCOc3cccc(Br)c3)nc2n1 | -21.6
CCCN1C2CCCC1CC(NC(=O)c1ccc(F)cc1)C2 (stereo not shown) | -55.3
NS(=O)(=O)c1ccc(CCNC(=O)[C@@H]2CCCN2S(=O)(=O)c2ccccc2F)cc1 | -2.88
CC(C)[C@H](NC(=O)OC(C)(C)C)C(=O)N1CCC(C(=O)N[C@@H](C)C(=O)Nc2ccc(F)cc2)CC1 | 10.7
CC1CCCN(CC(=O)Nc2cc(Cl)ccc2Oc2ccccc2)C1 (stereo not shown) | 14.3
Cc1cc(C)n(C(=O)CCCC(=O)n2nc(C)cc2C)n1 | -4.17
O=C(NC1CCN(Cc2ccc(Cl)cc2Cl)CC1)c1ccccc1 | -53.9
O=C(NCCC(=O)N1CCN(c2ncccn2)CC1)c1ccccc1 | 11.6
NS(=O)(=O)c1ccc(CCNC(=O)C2Cc3ccccc3CN2C(=O)c2ccco2)cc1 (stereo not shown) | 9.39
CC(C)CC(C(=O)NC1CCCC1)N(Cc1ccc2c(c1)OCO2)C(=O)c1snc(C(N)=O)c1N (stereo not shown) | -20.4

SMILES | hERG current change (%, negative = inhibition) at 10uM [%]
O=C(Cc1ccccc1)Nc1ccc(N2CCOCC2)cc1N1CCOCC1 | -0.646
Cc1cc(=O)oc(C)c1C(=O)NCCNC(=O)c1c(C)cc(=O)oc1C | 3.85
CCOC(=O)CN1C(=O)SC(Nc2ccc(C)cc2)C1=O (stereo not shown) | 27.1
COc1ccc(C(=O)Nc2ccc3nc(N4CCCCC4)cc(C)c3c2)c(OC)c1 | 4.06
COCC(=O)N/N=C\c1cccc(OC)c1OC/C=C/c1ccccc1 | -15.6
CC(C)n1c(Nc2ccccc2)nc2ccccc21 | -1.84
CCCCn1c(N)c(N(CCOC)C(=O)CSCc2cccc(C)c2)c(=O)[nH]c1=O | 9.08
Cc1csc(NC(=O)CSc2nnc(-c3ccco3)n2C)n1 | -31.6
Cc1cc(N2CCN(S(=O)(=O)c3ccc4ccccc4c3)CC2)n2ncnc2n1 | -77.7
Cl.O=C(CCN1CCCCCC1)Nc1ccc(F)cc1 | -42.8
CCc1ccc2[nH]c(C)c(CN3CCCCCC3)c(=O)c2c1 | -46.9
O=C(CCNC(=O)c1ccc([N+](=O)[O-])cc1)Nc1ccccc1N1CCOCC1 | -64.3
CCCCC1CCCOC(C(=O)NCCNCCO)(C(F)(F)F)C1 (stereo not shown) | 6.03
CCOC(=O)/C=C1\SCC(=O)N1CC(=O)NC(C)C | 21.2
CCOC(=O)C(=O)NN=C(c1ccccc1)c1ccccc1 | 9.79
CCC1Oc2ccc(C)cc2N(CC(=O)N2CCCC2)C1=O (stereo not shown) | 23.2
CCc1ccc(OCC(=O)N/N=C(\C)c2ccc(-n3ccnc3)cc2)cc1 | -71.8
COc1ccc(C(=O)C2CN(C)CC2c2ccc(Cl)cc2)cc1 (stereo not shown) | -73.1
CC1(C)CC(=O)C=C(Nc2ccccc2O)C1 | 15.7
COc1cccc(-c2nnc(SCc3nc4ccccc4s3)n2C)c1 | -29
O=C1CCC([N+](=O)[O-])C(c2ccc(-c3ccccc3)cc2)N1 (stereo not shown) | -11.3

SMILES | hERG current change (%, negative = inhibition) at 10uM [%]
COc1cc(OC)c(OC)cc1CCC(C)NCCC(c1ccccc1)c1ccccc1.Cl (stereo not shown) | -71.1
CCc1ccc2c(c1)c(N=NC1=NC(=O)CS1)c(O)n2C | 0.556
CCC(CO)NCc1ccc2c(c1)n(C)c(=O)n2C.Cl (stereo not shown) | 17.4
Cc1cc(C)c2[nH]c(=O)c(CN(Cc3cccnc3)C(=S)NCCCN(C)C)cc2c1 | -35.6
N/C(=N\OC(=O)COc1ccc(Cl)cc1Br)c1cccnc1 | -8.3
COC(=O)CC1C(=O)NCCN1C(=O)CSc1nc2cc(Cl)ccc2o1 (stereo not shown) | 13.5
O=C(CNCC1CCCCC1)Nc1ccc(N2CCCCC2)cc1.O=C(O)C(=O)O | -17.3
CC1CCCCN1CC(=O)Nc1ccc(N2CCCCCC2)cc1.O=C(O)C(=O)O (stereo not shown) | -13.2
Cc1ccccc1N1CCN(Cc2ccc3c(c2)OCO3)CC1 | -31.2
CCN(CC)S(=O)(=O)c1ccc(NC(=O)c2cc(-c3ccccc3)nc3ccccc23)cc1 | 1.64
NC(=O)c1cc(S(=O)(=O)N2CCN(c3ccc([N+](=O)[O-])cc3)CC2)cs1 | -74.4
O=C(O/N=C(/c1ccccc1)c1ccncc1)c1ccccc1[N+](=O)[O-] | -14
COc1cccc(CN(C(=O)COc2ccccc2[N+](=O)[O-])C2CCS(=O)(=O)C2)c1 (stereo not shown) | -42
Cc1cc(N)n2nc(C)c(-c3ccccc3)c2n1 | -21.9
O=S(=O)(Oc1ccccc1C(=S)N1CCOCC1)c1ccc(Cl)cc1 | 3.56
Cc1nc2sc(-c3ccccc3)nn2c(=O)c1Br | -1.74
COc1ccc(CNC(=O)CCn2nc(C)c3c(C)n(-c4ccccc4)nc3c2=O)c(OC)c1 | 11.8
COc1cccc(CNc2ncnc3cc(OC)c(OC)cc23)c1 | -11.6
O=C(CCS(=O)(=O)c1ccc(Br)cc1)N1CCCCCC1 | -25.3
Cl.O=C(NCCOC(=O)c1ccc(C(=O)OCCNC(=O)c2cccnc2)s1)c1cccnc1 | 7.73
CCOC(=O)N1CCC(NC(=O)C2CCCN(C(=O)N3CCOc4ccccc43)C2)CC1 (stereo not shown) | 3.21

SMILES | hERG current change (%, negative = inhibition) at 10uM [%]
CCOC(=O)N1CCN(C(=O)CN(c2cccc(C)c2)S(=O)(=O)c2ccc(C)cc2)CC1 | -39.7
COCCN(C(=O)COC(=O)c1ccccc1Nc1ccccc1)c1c(N)n(Cc2ccccc2)c(=O)[nH]c1=O | -44.9
COc1ccc(CCNC(=O)c2nnn(CC(=O)Nc3ccc(C)cc3C)c2N)cc1OC | 13.8
O=C1CCC(C(=O)NCCN2C(=O)S/C(=C\c3cccnc3)C2=O)=NN1 | 2.26
CC(C)c1nnc(NC(=O)CC(=O)Nc2ccccc2C(=O)O)s1 | 4.72
CCOc1c(OC(C)=O)ccc(/C=C/c2ccc3cccc(OC(C)=O)c3n2)c1[N+](=O)[O-] | -4.23
CCNC(=O)NC1(C(=O)N2CCC(Cc3ccccc3)CC2)CCCCC1 | 21.7
Cc1ccc(C)c(C(=O)C(C)OC(=O)CN2C(=O)NC3(CC(C)CC(C)(C)C3)C2=O)c1 (stereo not shown) | 23.2
CNCCOc1ccccc1-c1ccccc1.O=C(O)C(=O)O | -5.68
COc1cccc(C(=O)NCCSCc2c(F)cccc2Cl)c1 | -29
CCOC(=O)Cc1ccc(NC(=O)c2ccccc2Br)cc1 | -7.9
CCOc1ccc(S(=O)(=O)N2CCCCC2)cc1NC(=O)c1c(CC)noc1C | 11.8
O=C(CN1CCN(S(=O)(=O)c2ccc(F)c(Cl)c2)CC1)N1CCc2ccccc21 | -34.7
O=C(c1cccs1)N1CCC(c2ccccc2)C1 (stereo not shown) | -1.16
CCCCN(CCCNC(=O)c1ccc(CS(=O)(=O)c2c(Cl)cccc2Cl)o1)Cc1ccccc1 | -66.1
CC(C)OC(=O)CSc1nnc(SCc2cccc3ccccc23)s1 | 7.07
Cc1cc(C)cc(NC(=S)NC2CC3CCCC(C2)N3C2CC2)c1 (stereo not shown) | -67.3
CCOc1ccccc1NC(=O)NC1(C(=O)NCC2CCCO2)CCCCC1 (stereo not shown) | 15
CNC(=S)N(Cc1ccc(OC)cc1)Cc1cc2ccc(C)cc2[nH]c1=O | 14
